{
  "source": "paper PMC7862700",
  "about": "“An all-to-all approach to the identification of sequence-specific readers for epigenetic DNA modifications on cytosine”",
  "assay_in_all_cases": "DAPPL (digital affinity profiling via proximity ligation, sequencing); 10 mM Tris-HCl pH 7.5, 50 mM NaCl, 1 mM DTT, 4% glycerol, room temperature, 30 min; GST-TFs on glutathione beads, 16-mer random dsDNA library, 0.1% formaldehyde crosslink after washing; high values mean tight binding",
  "details_in_all_cases": "protein: recombinant; tags: N-terminal GST; dsDNA, one strand shown",
  "key": {"FLI1": {"target": "T1, FLI1 (Homo sapiens, UniProt Q01543 1-452)", "T1 sequence": "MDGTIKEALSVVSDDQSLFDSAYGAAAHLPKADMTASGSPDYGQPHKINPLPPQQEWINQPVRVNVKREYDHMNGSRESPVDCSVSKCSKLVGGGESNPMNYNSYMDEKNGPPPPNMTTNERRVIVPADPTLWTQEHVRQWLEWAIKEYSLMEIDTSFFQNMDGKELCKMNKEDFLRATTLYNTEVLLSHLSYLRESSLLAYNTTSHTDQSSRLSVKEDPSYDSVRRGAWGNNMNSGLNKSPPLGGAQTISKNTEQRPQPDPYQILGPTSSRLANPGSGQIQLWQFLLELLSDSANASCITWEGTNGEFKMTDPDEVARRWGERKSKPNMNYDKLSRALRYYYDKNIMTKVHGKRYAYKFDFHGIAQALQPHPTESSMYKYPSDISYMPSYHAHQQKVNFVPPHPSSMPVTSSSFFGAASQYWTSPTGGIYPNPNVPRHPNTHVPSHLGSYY", "summary_of_the_method": "(§1)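 Each value of binding signal is a hexamer's read frequency for a factor divided by the same hexamer's frequency in the tag-only sample. Barcoded, bead-captured GST fusions of human transcription factors made in yeast were pooled with that sample and incubated with 200 nmole of a random double-stranded 16-mer DNA library in Tris/NaCl/DTT/glycerol buffer at room temperature for 30 min. Washing, 0.1% formaldehyde crosslinking, proximity ligation, PCR and Illumina NextSeq500 sequencing followed.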"}, "ELK1": {"target": "T2, ELK1 (Homo sapiens, UniProt P19419 1-428)", "T2 sequence": "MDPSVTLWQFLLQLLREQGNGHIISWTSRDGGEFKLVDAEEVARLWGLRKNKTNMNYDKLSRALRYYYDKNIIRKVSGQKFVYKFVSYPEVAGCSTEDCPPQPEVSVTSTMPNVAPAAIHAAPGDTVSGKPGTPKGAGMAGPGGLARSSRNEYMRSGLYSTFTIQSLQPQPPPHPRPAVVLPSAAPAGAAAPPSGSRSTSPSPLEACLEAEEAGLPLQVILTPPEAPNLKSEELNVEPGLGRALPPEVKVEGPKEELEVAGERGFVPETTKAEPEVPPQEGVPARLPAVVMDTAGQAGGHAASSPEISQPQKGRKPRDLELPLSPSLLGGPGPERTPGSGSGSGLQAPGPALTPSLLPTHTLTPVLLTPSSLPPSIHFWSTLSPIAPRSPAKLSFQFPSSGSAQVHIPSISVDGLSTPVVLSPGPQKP", "summary_of_the_method": "as §1"}, "GABPA": {"target": "T3, GABPA (Homo sapiens, UniProt Q06546 1-454)", "T3 sequence": "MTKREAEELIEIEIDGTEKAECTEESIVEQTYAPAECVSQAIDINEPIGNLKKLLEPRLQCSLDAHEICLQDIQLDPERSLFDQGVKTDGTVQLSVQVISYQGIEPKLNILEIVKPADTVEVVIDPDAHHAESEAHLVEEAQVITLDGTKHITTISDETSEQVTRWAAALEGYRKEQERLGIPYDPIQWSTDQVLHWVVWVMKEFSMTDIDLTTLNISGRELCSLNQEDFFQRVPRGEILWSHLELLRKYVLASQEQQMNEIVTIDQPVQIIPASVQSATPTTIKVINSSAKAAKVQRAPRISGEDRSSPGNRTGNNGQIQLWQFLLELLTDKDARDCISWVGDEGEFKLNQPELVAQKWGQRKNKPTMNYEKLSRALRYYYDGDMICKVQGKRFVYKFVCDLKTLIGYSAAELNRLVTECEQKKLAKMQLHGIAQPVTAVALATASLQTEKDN", "summary_of_the_method": "as §1"}, "ERG": {"target": "T4, ERG (Homo sapiens, UniProt P11308 1-479)", "T4 sequence": "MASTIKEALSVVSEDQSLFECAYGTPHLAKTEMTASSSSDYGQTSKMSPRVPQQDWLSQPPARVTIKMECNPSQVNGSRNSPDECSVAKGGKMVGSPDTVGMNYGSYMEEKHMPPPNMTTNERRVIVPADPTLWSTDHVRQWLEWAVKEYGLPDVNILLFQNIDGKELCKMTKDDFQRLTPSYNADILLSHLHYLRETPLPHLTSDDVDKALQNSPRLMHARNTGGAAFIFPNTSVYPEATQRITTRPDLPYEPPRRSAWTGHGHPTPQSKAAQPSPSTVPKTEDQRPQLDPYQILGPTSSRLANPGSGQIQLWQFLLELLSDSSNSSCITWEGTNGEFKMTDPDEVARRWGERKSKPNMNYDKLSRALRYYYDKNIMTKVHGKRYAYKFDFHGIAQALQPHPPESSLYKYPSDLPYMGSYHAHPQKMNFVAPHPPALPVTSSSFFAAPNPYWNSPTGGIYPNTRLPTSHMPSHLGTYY", "summary_of_the_method": "as §1"}, "ELF1": {"target": "ELF1 (Homo sapiens, UniProt P32519 1-619)", "sequence (P32519 whole entry)": "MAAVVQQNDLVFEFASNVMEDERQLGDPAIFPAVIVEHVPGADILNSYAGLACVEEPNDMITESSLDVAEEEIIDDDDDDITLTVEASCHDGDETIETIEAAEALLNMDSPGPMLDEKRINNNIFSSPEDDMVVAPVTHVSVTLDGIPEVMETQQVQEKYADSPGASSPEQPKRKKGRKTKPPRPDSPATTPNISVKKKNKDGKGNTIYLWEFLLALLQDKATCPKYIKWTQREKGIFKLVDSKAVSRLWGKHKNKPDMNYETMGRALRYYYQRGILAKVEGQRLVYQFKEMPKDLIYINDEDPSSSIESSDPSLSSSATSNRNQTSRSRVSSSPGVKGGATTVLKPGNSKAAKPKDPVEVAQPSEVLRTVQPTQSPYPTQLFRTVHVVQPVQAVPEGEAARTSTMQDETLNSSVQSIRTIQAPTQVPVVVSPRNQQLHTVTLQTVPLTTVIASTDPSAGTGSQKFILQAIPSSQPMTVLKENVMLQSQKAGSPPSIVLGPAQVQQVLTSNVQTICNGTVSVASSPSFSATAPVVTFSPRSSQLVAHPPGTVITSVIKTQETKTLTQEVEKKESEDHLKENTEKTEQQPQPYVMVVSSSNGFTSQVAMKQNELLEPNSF", "summary_of_the_method": "as §1"}, "EHF": {"target": "T5, EHF (Homo sapiens, UniProt Q9NZC4 1-300)", "T5 sequence": "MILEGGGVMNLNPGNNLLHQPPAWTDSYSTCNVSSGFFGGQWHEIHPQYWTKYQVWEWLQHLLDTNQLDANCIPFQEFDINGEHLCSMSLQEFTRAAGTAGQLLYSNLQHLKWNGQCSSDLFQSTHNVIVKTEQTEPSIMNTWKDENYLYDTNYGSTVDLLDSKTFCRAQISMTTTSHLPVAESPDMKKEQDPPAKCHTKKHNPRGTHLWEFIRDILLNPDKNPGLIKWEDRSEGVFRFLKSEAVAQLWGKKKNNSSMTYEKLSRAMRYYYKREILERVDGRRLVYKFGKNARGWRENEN", "summary_of_the_method": "as §1"}, "SPI1": {"target": "SPI1 (Homo sapiens, UniProt P17947 1-270)", "summary_of_the_method": "as §1"}, "SPIB": {"target": "SPIB (Homo sapiens, UniProt Q01892 1-262)", "sequence (Q01892 whole entry)": "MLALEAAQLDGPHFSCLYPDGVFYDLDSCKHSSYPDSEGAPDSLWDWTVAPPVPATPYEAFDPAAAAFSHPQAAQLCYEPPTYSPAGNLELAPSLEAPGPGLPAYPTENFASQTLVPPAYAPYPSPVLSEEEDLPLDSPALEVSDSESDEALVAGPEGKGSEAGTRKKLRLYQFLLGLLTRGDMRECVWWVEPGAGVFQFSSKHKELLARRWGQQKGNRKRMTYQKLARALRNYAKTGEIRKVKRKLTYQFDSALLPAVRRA", "summary_of_the_method": "as §1"}, "ELK3": {"target": "T6, ELK3 (Homo sapiens, UniProt P41970 1-407)", "T6 sequence": "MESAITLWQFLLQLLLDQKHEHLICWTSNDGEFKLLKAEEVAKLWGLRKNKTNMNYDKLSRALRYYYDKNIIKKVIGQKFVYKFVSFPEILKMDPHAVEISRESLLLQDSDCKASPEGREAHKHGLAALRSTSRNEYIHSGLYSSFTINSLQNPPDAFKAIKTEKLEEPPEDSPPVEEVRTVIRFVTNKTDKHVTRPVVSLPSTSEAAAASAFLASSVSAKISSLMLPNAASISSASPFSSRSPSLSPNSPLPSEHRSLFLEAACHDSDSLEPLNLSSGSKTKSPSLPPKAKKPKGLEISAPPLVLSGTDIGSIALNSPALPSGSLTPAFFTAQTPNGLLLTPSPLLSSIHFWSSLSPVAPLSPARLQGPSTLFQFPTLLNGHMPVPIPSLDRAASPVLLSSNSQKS", "summary_of_the_method": "as §1"}},
  "data": [
    {"sequence": "GCTACT", "values": [
      {"measurement": "binding signal", "setting": "FLI1", "value": "1.37 fold enrichment (6-mer frequency, TF over GST control)"},
      {"measurement": "binding signal", "setting": "ELK1", "value": "1.25 fold enrichment (6-mer frequency, TF over GST control)"},
      {"measurement": "binding signal", "setting": "GABPA", "value": "1.32 fold enrichment (6-mer frequency, TF over GST control)"},
      {"measurement": "binding signal", "setting": "ERG", "value": "1.38 fold enrichment (6-mer frequency, TF over GST control)"},
      {"measurement": "binding signal", "setting": "ELF1", "value": "1.35 fold enrichment (6-mer frequency, TF over GST control)"},
      {"measurement": "binding signal", "setting": "EHF", "value": "1.33 fold enrichment (6-mer frequency, TF over GST control)"},
      {"measurement": "binding signal", "setting": "SPI1", "value": "1.27 fold enrichment (6-mer frequency, TF over GST control)"},
      {"measurement": "binding signal", "setting": "SPIB", "value": "1.23 fold enrichment (6-mer frequency, TF over GST control)"},
      {"measurement": "binding signal", "setting": "ELK3", "value": "1.29 fold enrichment (6-mer frequency, TF over GST control)"}
    ]},
    {"sequence": "ACGCTT", "values": [
      {"measurement": "binding signal", "setting": "FLI1", "value": "1.4 fold enrichment (6-mer frequency, TF over GST control)"},
      {"measurement": "binding signal", "setting": "ELK1", "value": "1.34 fold enrichment (6-mer frequency, TF over GST control)"},
      {"measurement": "binding signal", "setting": "GABPA", "value": "1.37 fold enrichment (6-mer frequency, TF over GST control)"},
      {"measurement": "binding signal", "setting": "ERG", "value": "1.33 fold enrichment (6-mer frequency, TF over GST control)"},
      {"measurement": "binding signal", "setting": "ELF1", "value": "1.37 fold enrichment (6-mer frequency, TF over GST control)"},
      {"measurement": "binding signal", "setting": "EHF", "value": "1.35 fold enrichment (6-mer frequency, TF over GST control)"},
      {"measurement": "binding signal", "setting": "SPI1", "value": "1.23 fold enrichment (6-mer frequency, TF over GST control)"},
      {"measurement": "binding signal", "setting": "SPIB", "value": "1.5 fold enrichment (6-mer frequency, TF over GST control)"},
      {"measurement": "binding signal", "setting": "ELK3", "value": "1.44 fold enrichment (6-mer frequency, TF over GST control)"}
    ]},
    {"sequence": "TCCGAT", "values": [
      {"measurement": "binding signal", "setting": "FLI1", "value": "1.32 fold enrichment (6-mer frequency, TF over GST control)"},
      {"measurement": "binding signal", "setting": "ELK1", "value": "1.37 fold enrichment (6-mer frequency, TF over GST control)"},
      {"measurement": "binding signal", "setting": "GABPA", "value": "1.17 fold enrichment (6-mer frequency, TF over GST control)"},
      {"measurement": "binding signal", "setting": "ERG", "value": "1.51 fold enrichment (6-mer frequency, TF over GST control)"},
      {"measurement": "binding signal", "setting": "ELF1", "value": "1.27 fold enrichment (6-mer frequency, TF over GST control)"},
      {"measurement": "binding signal", "setting": "EHF", "value": "1.36 fold enrichment (6-mer frequency, TF over GST control)"},
      {"measurement": "binding signal", "setting": "SPI1", "value": "1.29 fold enrichment (6-mer frequency, TF over GST control)"},
      {"measurement": "binding signal", "setting": "SPIB", "value": "1.24 fold enrichment (6-mer frequency, TF over GST control)"},
      {"measurement": "binding signal", "setting": "ELK3", "value": "1.27 fold enrichment (6-mer frequency, TF over GST control)"}
    ]},
    {"sequence": "CTAACA", "values": [
      {"measurement": "binding signal", "setting": "FLI1", "value": "1.28 fold enrichment (6-mer frequency, TF over GST control)"},
      {"measurement": "binding signal", "setting": "ELK1", "value": "1.24 fold enrichment (6-mer frequency, TF over GST control)"},
      {"measurement": "binding signal", "setting": "GABPA", "value": "1.16 fold enrichment (6-mer frequency, TF over GST control)"},
      {"measurement": "binding signal", "setting": "ERG", "value": "1.21 fold enrichment (6-mer frequency, TF over GST control)"},
      {"measurement": "binding signal", "setting": "ELF1", "value": "1.25 fold enrichment (6-mer frequency, TF over GST control)"},
      {"measurement": "binding signal", "setting": "EHF", "value": "1.21 fold enrichment (6-mer frequency, TF over GST control)"},
      {"measurement": "binding signal", "setting": "SPI1", "value": "1.24 fold enrichment (6-mer frequency, TF over GST control)"},
      {"measurement": "binding signal", "setting": "SPIB", "value": "1.17 fold enrichment (6-mer frequency, TF over GST control)"},
      {"measurement": "binding signal", "setting": "ELK3", "value": "1.15 fold enrichment (6-mer frequency, TF over GST control)"}
    ]}
  ]
}
